Reference: PubChem BioAssay AID1159580 (chemical genetic matrix, 2015)
Among all 5,500 compounds or so, about 2,000 (36%) were called active. Another 18% or so got no clear call; they are omitted. No stated cut-off is given here; in the data, active means normalized growth mostly below about 0.91 (no sharp cut-off); inconclusive means no clear call, values can overlap the other calls; inactive means mostly above about 0.92. This is one part of the list.

Assay: chemical genetic growth profiling, strain panel (AID 1159580);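 further: tested at 20 µM; growth read once vehicle control cultures reached saturation at 30 °C; 1 = growth at the plate median or of vehicle wells; lower values mean less growth of the strain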
Details: growth OD

Measured: normalized growth

COc1ccc2c(c1OC)C(=O)O[C@@H]2[C@H]1c2cc3c(cc2CCN1C)OCO3
inactive: S. cerevisiae deletion strains, locus YJR075W, strain HOC1, hits give low values 1.02 | S. cerevisiae deletion strains, locus YKL009W, strain mrt4, hits give low values 1.03 | S. cerevisiae deletion strains, locus YKL068W, hits give low values 1.02 | S. cerevisiae deletion strains, locus YKL085W, strain MDH1 (second series), hits give low values 1.04 | S. cerevisiae deletion strains, locus YKL085W, strain MDH1, hits give low values 1.04 | S. cerevisiae deletion strains, locus YKL160W, strain elf1, hits give low values 0.974 | S. cerevisiae deletion strains, locus YKL190W, strain CNB1, hits give low values 1.02 | S. cerevisiae deletion strains, locus YKR001C, strain vps1, hits give low values 1.03 | S. cerevisiae deletion strains, locus YKR026C, strain gcn3, hits give low values 0.998 | S. cerevisiae deletion strains, locus YKR091W, strain srl3, hits give low values 0.997 | S. cerevisiae deletion strains, locus YLL001W, strain dnm1, hits give low values 0.994 | S. cerevisiae deletion strains, locus YLL026W, hits give low values 0.992 | S. cerevisiae deletion strains, locus YLL041C, strain sdh2, hits give low values 1 | S. cerevisiae deletion strains, locus YLR027C, strain aat2, hits give low values 0.996 | S. cerevisiae deletion strains, locus YLR039C, strain RIC1, hits give low values 1.07 | S. cerevisiae deletion strains, locus YLR058C, strain SHM2, hits give low values 1.02 | S. cerevisiae deletion strains, locus YLR102C, strain apc9, hits give low values 1.01 | S. cerevisiae deletion strains, locus YLR113W, strain HOG1, hits give low values 0.991 | S. cerevisiae deletion strains, locus YLR221C, strain rsa3, hits give low values 0.983 | S. cerevisiae deletion strains, locus YLR258W, strain gsy2, hits give low values 0.988 | S. cerevisiae deletion strains, locus YLR262C, strain YPT6 (second series), hits give low values 0.98 | S. cerevisiae deletion strains, locus YLR262C, strain YPT6, hits give low values 1.04 | S. cerevisiae deletion strains, locus YLR268W, strain sec22, hits give low values 1.01 | S. cerevisiae deletion strains, locus YLR320W, strain mms22, hits give low values 0.967 | S. cerevisiae deletion strains, locus YLR330W, strain CHS5, hits give low values 1.02 | S. cerevisiae deletion strains, locus YLR342W, strain FKS1 (second series), hits give low values 1.06 | S. cerevisiae deletion strains, locus YLR342W, strain FKS1, hits give low values 0.984 | S. cerevisiae deletion strains, locus YLR357W, strain rsc2, hits give low values 0.998 | S. cerevisiae deletion strains, locus YLR370C, strain arc18, hits give low values 1 | S. cerevisiae deletion strains, locus YLR371W, strain rom2, hits give low values 1.02 | S. cerevisiae deletion strains, locus YLR384C, strain iki3, hits give low values 0.983 | S. cerevisiae deletion strains, locus YLR418C, strain cdc73, hits give low values 1.02 | S. cerevisiae deletion strains, locus YML016C, strain PPZ1, hits give low values 1.01 | S. cerevisiae deletion strains, locus YML032C, strain rad52, hits give low values 1.03 | S. cerevisiae deletion strains, locus YML120C, strain ndi1, hits give low values 0.985 | S. cerevisiae deletion strains, locus YML124C, strain tub3, hits give low values 1.02 | S. cerevisiae deletion strains, locus YMR058W, strain fet3, hits give low values 0.998 | S. cerevisiae deletion strains, locus YMR078C, strain ctf18, hits give low values 1.03 | S. cerevisiae deletion strains, locus YMR125W, strain sto1, hits give low values 0.988 | S. cerevisiae deletion strains, locus YMR129W, hits give low values 1 | S. cerevisiae deletion strains, locus YMR205C, strain PFK2, hits give low values 0.971 | S. cerevisiae deletion strains, locus YMR223W, strain ubp8, hits give low values 1.03 | S. cerevisiae deletion strains, locus YMR231W, strain pep5, hits give low values 0.993 | S. cerevisiae deletion strains, locus YMR263W, strain SAP30, hits give low values 1.01 | S. cerevisiae deletion strains, locus YMR307W, strain GAS1, hits give low values 1.09 | S. cerevisiae deletion strains, locus YNL067W, strain RPL9B, hits give low values 1.01 | S. cerevisiae deletion strains, locus YNL071W, strain lat1, hits give low values 0.997 | S. cerevisiae deletion strains, locus YNL128W, strain TEP1, hits give low values 1.02 | S. cerevisiae deletion strains, locus YNL153C, strain GIM3, hits give low values 1.01 | S. cerevisiae deletion strains, locus YNL183C, strain NPR1, hits give low values 0.953 | S. cerevisiae deletion strains, locus YNL209W, strain ssb2, hits give low values 0.993 | S. cerevisiae deletion strains, locus YNL233W, strain BNI4, hits give low values 1.02 | S. cerevisiae deletion strains, locus YNL248C, strain rpa49, hits give low values 0.999 | S. cerevisiae deletion strains, locus YNL250W, strain rad50, hits give low values 1.02 | S. cerevisiae deletion strains, locus YNL271C, strain bni1, hits give low values 1.01 | S. cerevisiae deletion strains, locus YNL298W, strain CLA4, hits give low values 1.03 | S. cerevisiae deletion strains, locus YNL307C, strain MCK1, hits give low values 1.02 | S. cerevisiae deletion strains, locus YNL322C, strain KRE1 (second series), hits give low values 0.99 | S. cerevisiae deletion strains, locus YNL322C, strain KRE1, hits give low values 1.01 | S. cerevisiae deletion strains, locus YNR049C, strain mso1, hits give low values 0.996 | S. cerevisiae deletion strains, locus YNR052C, strain pop2, hits give low values 1.02 | S. cerevisiae deletion strains, locus YOL006C, strain TOP1, hits give low values 1.04 | S. cerevisiae deletion strains, locus YOL012C, strain htz1 1.03 | S. cerevisiae deletion strains, locus YOL147C, strain pex11, hits give low values 1.02 | S. cerevisiae deletion strains, locus YOR001W, strain rrp6, hits give low values 0.998 | S. cerevisiae deletion strains, locus YOR061W, strain CKA2, hits give low values 1.02 | S. cerevisiae deletion strains, locus YOR069W, strain VPS5, hits give low values 1.02 | S. cerevisiae deletion strains, locus YOR070C, strain gyp1, hits give low values 0.984 | S. cerevisiae deletion strains, locus YOR080W, strain dia2, hits give low values 0.987 | S. cerevisiae deletion strains, locus YOR083W, strain WHI5, hits give low values 0.985 | S. cerevisiae deletion strains, locus YOR106W, strain vam3, hits give low values 0.972 | S. cerevisiae deletion strains, locus YOR136W, strain idh2, hits give low values 1.02 | S. cerevisiae deletion strains, locus YOR144C, strain elg1, hits give low values 1.02 | S. cerevisiae deletion strains, locus YOR184W, strain ser1, hits give low values 1.04 | S. cerevisiae deletion strains, locus YOR231W, strain MKK1, hits give low values 0.994 | S. cerevisiae deletion strains, locus YOR265W, strain rbl2, hits give low values 0.996 | S. cerevisiae deletion strains, locus YOR270C, strain vph1, hits give low values 1.01 | S. cerevisiae deletion strains, locus YOR290C, strain snf2, hits give low values 0.989 | S. cerevisiae deletion strains, locus YOR316C, strain cot1, hits give low values 1.02 | S. cerevisiae deletion strains, locus YPL051W, strain arl3, hits give low values 0.976 | S. cerevisiae deletion strains, locus YPL055C, strain LGE1, hits give low values 1.03 | S. cerevisiae deletion strains, locus YPL078C, strain atp4, hits give low values 1 | S. cerevisiae deletion strains, locus YPL106C, strain sse1, hits give low values 0.976 | S. cerevisiae deletion strains, locus YPL240C, strain hsp82, hits give low values 0.995 | S. cerevisiae deletion strains, locus YPL241C, strain CIN2, hits give low values 1.01 | S. cerevisiae deletion strains, locus YPL256C, strain CLN2, hits give low values 0.971 | S. cerevisiae deletion strains, locus YPR119W, strain clb2, hits give low values 1.02 | S. cerevisiae deletion strains, locus YPR141C, strain kar3, hits give low values 1.03 | S. cerevisiae deletion strains, locus YPR163C, strain tif3, hits give low values 1.03 | S. cerevisiae deletion strains, locus YPR167C, strain met16, hits give low values 1.02 | S. cerevisiae deletion strains, strain wtn01, hits give low values 1.02 | S. cerevisiae strains, strain wild type, hits give low values 1.01
